# IL1B secr inh – inflammasome signaling inhibition, IL-1 beta readout. hit rate 4.7% among 360,000. activity change, % at 57.5 µM. THP-1 LPS/ATP IL-1B secretion, AlphaLISA, 16 h; hits give low values. AID 743279; in the data active = activity change below about -50%; inconclusive = mostly about -30% to -49%
#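 THP-1 cells pretreated 1 hr with compounds (up to 57.5 uM final), then stimulated with LPS (250 ng/mL final) plus ATP (1.25 mM final); secreted IL-1B measured by AlphaLISA after 16 hr, decreased signal indicating inhibition.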
# DT40 TDP1 CPT – growth inhibition of DT40 Tdp1-/-;hTDP1 cells with camptothecin (screen for TDP1 inhibitors) | hit rate 12% among 420,000 | Potency, µM (titrated, usually from 46.2 µM), without a hit: top-dose activity change, negative = growth inhibition, usual class: inhibitors | chicken DT40 Tdp1-/-;hTDP1 cells + 20 nM CPT, ATP luminescence, 48 h | AID 686979; also: potency is read from the fitted curve at half-maximal effect; nearly all actives have a fitted effect of over 55% in size
#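 Chicken DT40 Tdp1-/- cells stably complemented with human TDP1 were seeded at 400 cells/well in medium containing 20 nM camptothecin, exposed to pin-transferred compounds, and grown at 37 °C for at least 48 hr. Viability was read as ATP luminescence.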
# DT40 TDP1 no CPT – qHTS for Inhibitors of human tyrosyl-DNA phosphodiesterase 1 (TDP1): qHTS in cells in absence of CPT | DT40 Tdp1-/- hTDP1 cells, no CPT, ATP luminescence, 48 h | Potency, µM (series often up to 46.2 µM), for the others: top-dose activity change, negative = growth inhibition, hits mostly inhibitors | hit rate 15% among 420,000 | AID 686978, 2013; also: potency is read from the fitted curve at half-maximal effect; nearly all actives have a fitted effect of over 55% in size
#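 Luminescent ATP content (CellTiter-Glo) served as the growth readout. Knockout chicken DT40 cells expressing human TDP1 were exposed to compounds without camptothecin for a minimum 48 hr at 37 °C.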
# HT1080 IDH1KD tx – kills HT-1080 cells with IDH1 knockdown; HT-1080 IDH1 knockdown viability, ATP luminescence, 48 h; Potency, µM (highest dose often 46.1 µM), for the others: at the top dose activity, negative = toxicity, hits mostly cytotoxic; hit rate 2% among 360,000; AID 686971;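 also: potency is read from the fitted curve at half-maximal effect; 0% = DMSO wells and -100% = cell-free medium wells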
#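 Luminescent ATP read-out (CellTiter-Glo, 10 min at room temperature) after 48 h compound exposure at 37 °C gave viability of IDH1-knockdown HT-1080 cells. Activity was normalised to DMSO and cell-free wells, then fitted as concentration-response curves.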
# HT1080NT lethal – kills 2HG-producing HT-1080-NT fibrosarcoma cells. Potency, µM (highest dose often 46.1 µM), for inactives: top-dose activity, negative = less viability, usual class: cytotoxic. AID 686970. hit rate 1.6% among 360,000. HT-1080-NT fibrosarcoma viability, CellTiter-Glo ATP luminescence, 48 h;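 also: NT is the 2HG producing partner of a matched IDH1 knockdown line; potency is read from the fitted curve at half-maximal effect; 0% = DMSO-treated cells and -100% = media-only wells without cells; nearly all actives have a fitted effect of over 55% in size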
#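 Fibrosarcoma NT cells, 750 per well in 5% FBS RPMI, were exposed to compound for 48 hours. Viability: CellTiter-Glo luminescence.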
# ELG1 repair inh – ELG1-dependent DNA repair inhibition; HEK293T ELG1-luciferase reporter, luminescence, 16 h; DNA damage induced by 5-fluorouridine; Potency, µM (highest dose often 46.1 µM), for inactives: at the highest dose activity change, negative = inhibition, most hits filed as inhibitors; hit rate 2.3% among 330,000; AID 504467; also: potency is read from the fitted curve at half-maximal effect; nearly all actives have a fitted effect of over 55% in size
#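 HEK293T cells expressing luciferase-tagged ELG1 (2,000/well) received 5-Fluorouridine plus compound or DMSO for 16 hr at 37 °C. Luciferase was read by ONE-Glo luminescence after 30 min at room temperature.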
# * marks the source's active call; other numbers are inactive results; u = inconclusive; x = no result given; [ ] = remark or other dose. Shown are actives, neighbours in structure and some others; about 19% of the full set was active somewhere. Unless noted, calls follow the shape of the dose curve; as a rule, active = well fitted curve in the direction sought with a large enough effect; inconclusive = small, poorly fitted or top-dose-only effect, or another doubt; inactive = no such curve, though single readings can be large; an effect the other way counts as inactive or inconclusive. Unless noted, % is scaled to controls: 0 for no effect and ±100 for the full control effect.
SMILES,IL1B secr inh,DT40 TDP1 CPT,DT40 TDP1 no CPT,HT1080 IDH1KD tx,HT1080NT lethal,ELG1 repair inh
CCC(C)NC(=O)c1ccc2c(=O)n3c(nc2c1)CCCCC3 (stereo unspecified),x,18%,-11%,x,x,x
COc1cccc(NC(=O)CCc2c(C)nc3ncnn3c2C)c1,x,13%,-5%,x,x,x
Nc1cc(N)c(OCC(F)(F)F)cc1OCC(F)(F)F,-5,2.6µM*,9.2µM*,-6%,-3%,0%
CS(=O)(=O)N(Cc1ccc(Cl)cc1)c1ccc(C(=O)NCc2ccccn2)cc1,-21,-21%,-13%,-5%,-3%,4%
CC(C)C[C@H]1COc2cc(N3CC[C@H](O)C3)ccc2S(=O)(=O)N1,38,1%,-22%,12%,6%,x
CN(C)c1ccc(C(CNC(=O)c2ccccc2F)N2CCc3ccccc32)cc1 (stereo unspecified),x,10µM*,u,x,x,x
O=C(C#Cc1ccccc1)Nc1cccc(F)c1,-106*,4.1µM*,5.8µM*,3.7µM*,u,u
Cn1c(=O)[nH]c(=O)c2c1nc(N1CCNCC1)n2Cc1ccccc1Cl,5,-4%,-23%,-8%,0%,1%
Brc1cccc(-c2nnc(SCc3nc4ccccc4[nH]3)o2)c1,-56*,u,u,-2%,11%,-3%
CCCN(CC1CC1)C(=O)CSc1ncnc2sc(C)c(C)c12,u,u,u,-6%,-5%,18µM*
O=C(CCn1c2c(c3ccccc31)CCCC2)NNC(=O)c1ccccc1[N+](=O)[O-],-3,u,7.3µM*,-14%,-12%,-20%
CCCCN(C=O)c1c(CC)nc2ccc(C(=O)NCCCn3ccnc3)cn12,3,-20%,-17%,8%,21%,x
CCOC(=O)c1[nH]c2cc3c(cc2c1NC(=O)CN1CCC(C)CC1)OCO3,-22,18µM*,11µM*,-7%,-6%,-20%
C/C(=N\NC(=O)C1CCCN(S(=O)(=O)c2ccccc2)C1)c1ccncc1 (stereo unspecified),-7,-9%,-16%,-6%,-2%,1%
O=C(CN1C(=O)NC2(CCCCC2)C1=O)Nc1ccc(F)cc1,25,4%,7%,0%,10%,-14%
CCOc1ccccc1N1CCN(Cc2cccc(OC)c2O)CC1,18,u,u,-24%,8%,0%
COc1cc2cc(C(=O)Nc3ccccc3)c(N)nc2cc1OC,u,u,21µM*,7%,5%,-13%
O=C(C#Cc1ccccc1)Nc1ccc(F)cc1,-97*,u,12µM*,18µM*,16µM*,u
Cc1cc2ccccn2c1C(=O)c1ccc(Cl)c([N+](=O)[O-])c1,-75*,21µM*,u,-1%,-9%,-10%
CN(C)C/C=C/C(=O)Nc1cccc(-c2c[nH]c3ncnc(Oc4ccc(NC(=O)CC(=O)Nc5ccc(F)cc5)cc4F)c23)c1,-90*,11%,-6%,-10%,-14%,-30%
CCN(CC)CCNC(=O)COc1ccc(Cl)cc1,x,1%,-24%,x,x,x
COc1ccc(CCNC(=O)c2ccc(OC)c(OC)c2)cc1OC,5,6%,-12%,21%,18%,14%
COc1ccc(C=CC(=O)c2cc(O)ccc2O)cc1,u,u,u,18µM*,16µM*,x
O=c1c2ccccc2nc(-c2ccccc2)n1Cc1ccc(Cl)cc1,-12,u,u,-17%,-20%,1%
CC1=C(C(=O)Nc2ccccc2C(=O)N2CCN(c3ccccc3)CC2)SCCO1,15,u,18µM*,12%,-1%,x
SMILES,IL1B secr inh,DT40 TDP1 CPT,DT40 TDP1 no CPT,HT1080 IDH1KD tx,HT1080NT lethal,ELG1 repair inh
COc1ccc(C(=O)/C=C/Nc2cccc(C)n2)cc1OC,-60*,u,-14%,-14%,-24%,u
Brc1ccc(N=C/C=C/C=C/Nc2ccc(Br)cc2)cc1,16,-23%,-12%,-4%,0%,3%
CCC1N=C(SC)NC(C)=C1C(=O)c1ccccc1 (stereo unspecified),-3,-20%,-28%,-4%,-2%,-18%
CCOc1ccc(N(CC)S(=O)(=O)N2CCCC(C(=O)NCc3ccccc3OCC)C2)cc1 (stereo unspecified),x,u,16µM*,x,x,x
CCN1CCN(CCCNC(=O)c2ccc3c(Cl)c4c(nc3c2)CCCC4)CC1,x,u,18µM*,u,26µM*,20%
O=c1[nH]cccc1-c1nc2ccccc2n1Cc1ccccc1F,3,21µM*,29µM*,3%,10%,-2%
COc1ccc(C(CC(=O)N2CCN(c3ccccc3)CC2)c2c(OC)cc(OC)c3ccc(=O)oc23)cc1 (stereo unspecified),-8,21µM*,u,0%,-5%,16%
COc1ccccc1NC(=O)NC1CCS(=O)(=O)C1 (stereo unspecified),14,20%,-4%,16%,0%,-4%
CN(C)Cc1c(-c2ccc(Cl)cc2)nc2ccc(Cl)cn12,-6,u,13µM*,-26%,-2%,11%
NC1=NC(=O)C2(COC(c3cccnc3)OC2)S1 (stereo unspecified),1,-5%,-18%,17%,18%,0%
CC(C)[C@H](NC(=O)c1ccccc1F)C(=O)OCCN1C(=O)c2ccccc2C1=O,6,-2%,-1%,0%,9%,u
Cc1nc(C)c(C(=O)Nc2ccc(Oc3ccccc3)cc2)o1,32,u,15µM*,-1%,u,6%
CCCCCC(=O)/C=C/C=C\CCCCCCCC(=O)O,x,3%[0.628 µM],3%[0.628 µM],x,x,x
CCc1ccc(OCC(=O)Nc2ccc3oc(=O)ccc3c2)cc1,4,11%,3%,2%,-2%,1%
COc1ccc(C(O)C(CN2CCOCC2)c2ccccc2)cc1F (stereo unspecified),-10,-23%,-28%,5%,8%,0%
CC(C)(C)c1ccc(C(=O)Cn2cnnc2C#N)cc1,-6,21µM*,16µM*,u,u,14%
O=C(N/N=C/c1ccc(O)cc1)Nc1cccc2nsnc12,-98*,-12%,21µM*,u,u,u
